We go through 105 sequences from PubChem BioAssay AID1347423 (Functional Genomics Laboratory (NCATS/FGL), 2020).

In all, about 52,000 sequences went through this assay and about 210 (0.4%) were called active.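 How the source made its calls: active means gene whose silencing raises cell survival under the drug, median off-target-corrected z-score across its silencing RNAs 2 or more; inactive means the rest.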 Many of the other results were omitted from the sample, so actives are more common in it than they were.

This test is described as follows: Resistance to Poly (ADP-Ribose) Polymerase inhibitor: Gene Identification via Genome-wide siRNA Screen. To be noted: mouse BRCA2 R2336H ES cells, olaparib, CellTiter-Glo viability; hits give high values. In outline: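 Genome-wide siRNA screen (3 siRNAs/gene, 20 nM) in mouse ES cells carrying hypomorphic BRCA2 R2336H; olaparib 500 nM added 48 h post-transfection, CellTiter-Glo viability 72 h later. Normalized to plate-median negative control; MAD z-scores, gene median, seed-adjusted.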
On the technique in general: Cellular ATP, detected with luciferase, serves as a proxy for viable cell number.
Regarding GUAUGAUGCACUCCAGUUGTT against Hdac8, the z-score is -1.38 (inactive).
Take “GCCUCUUUGAUAGCAAAAGTT against Cct6a”: the z-score is 0.0125 (inactive).
The same measure for GGGCUACAGCAUGUAUGAGTT against BC057627: 2.38 (active).
As to CGGUGAAAAACCUAUGUAUTT against 1700028P14Rik, the z-score is 0.894 (inactive).
In the case of GGGACACACGGUAUACAUCTT against Pfkl, the z-score is 0.358 (inactive).
The same measure for GGACCAGGUUCACUUCCCUTT against Ovol1: 0.343 (inactive); for GGGAUGCUUUUGGCCCAAATT against 1110008J03Rik: -0.285 (inactive).
Take “GGGAAAUCAGUUUUACAAATT against Chl1”: the z-score was 2.76 (active).
For “GGAAAGCUACUGUCAGAGUTT against Olfr473”, the z-score was 0.453 (inactive).
For the sequence GCUUGAUCAACAAGUGGAGTT against Nup62, the z-score is -1.64 (inactive).
For the sequence “CCAAAUACGACUUACGAAATT against Ncam2”, the z-score was 0.897 (inactive).
On to CGAAAGAAGGUGAGGGCUCTT against Ppp1r9a, for which the z-score was -0.95 (inactive).
Turning to CCAACUCUGUUACAUUAUGTT against Fshprh1, the z-score was 0.377 (inactive).
Consider GCUCAACAGACUCUGUACUTT against Igsf4d, for which the z-score was 2.89 (inactive).
Consider GGUGCUAGUGUAUGAAUUATT against 9830109N13Rik, for which the z-score is 2.24 (inactive).
Consider CCUUCUGUAGUUGGAAUCATT against 1110038F21Rik, for which the z-score was -0.558 (inactive).
For CGAUGAAAUCAUCACUAUCTT against Cyfip1, the z-score is -0.619 (inactive).
The same measure for GCAAGAAGUAAUCAACUUUTT against Rqcd1: 2 (active); for “GUUGAGGACUUCUUGCUGGTT against Cmar”: -1.03 (inactive).
On to GCGGCAGAUCUUCGAUUUCTT against 2610200G18Rik, for which the z-score is -0.616 (inactive).
The same measure for GCAAAGCUGAUGGACUCAATT against 2410018M08Rik: -0.965 (inactive).
Take CCAAUUCUCGAAUCAUUGCTT against Olfr561: the z-score was -0.382 (inactive).
On to GGUAGUGUUAACUAUAUGGTT against Hmgb3, for which the z-score is 1.85 (active).
For “CCUUAAUAAACUAUGCUGCTT against 2810439M11Rik”, the z-score is -1.83 (inactive).
Consider CGAUUUGGCCUUGAUGGGUTT against Wtip, for which the z-score is -0.561 (inactive).
The same measure for CCCUCCAAGAUAGAAGCGGTT against 2610021K21Rik: 0.124 (inactive); for “GGACCCAUGAGGUUAACUUTT against D15Ertd781e”: -1.18 (inactive); for GGCAUCACUGAUGAAUGAATT against Pacsin2: -0.947 (active).
As to GGCCAUCAGAUAGUUUAAUTT against AW551984, the z-score is -0.3 (inactive).
As for GCGUGCAGCCCUCAAUGAATT against Ppp2r5b, the z-score was 1.44 (active).
For CCAGAGUAAGAGUAAAAGCTT against Mamdc2, the z-score was 1.32 (inactive).
Regarding CCCUCUUUAUCGUCUGUGATT against Gpha2, the z-score is -0.468 (inactive).
As for GGCAAAGAUCGCAUCUUAATT against Eif2c2, the z-score is 0.222 (inactive).
In the case of “CCAUGAUGAUAAUCUGAAUTT against B930090D16Rik”, the z-score was 0.709 (inactive).
On to “GGGUAUCUUCUGGAAAACATT against Angptl4”, for which the z-score is 0.203 (inactive).
The figure for GCACUGGAAUCAAACCAUCTT against Ppp2r5b is 2.45 (active).
The figure for GGAAGAGAAAGACCUGAGATT against Glra1 is -0.8 (inactive); for “GGUCAAUUCCCAUACCCUGTT against Trfr2” it is 0.815 (inactive).
Consider GUUUUCUUGAGACAGUUAATT against 1810008A14Rik, for which the z-score was -0.106 (inactive).
The figure for GGAUGAUGAGAGAAACAAATT against Jak1 is 2.1 (active).
In the case of GCCACCUCAAUGAAAGGAGTT against Slc23a1, the z-score is 0.609 (inactive).
For the sequence “GCGAUUCAAACUUAUUCGATT against Pcdhb15”, the z-score was 0.749 (inactive).
In the case of GGCCAAUGAUGAUAACAAATT against Catnd2, the z-score was 0.564 (inactive).
The figure for GGAAGAGAGGACCAUGAAGTT against Usp18 is 2.69 (active); for GGUCAUUUCAAGUGCUAAGTT against D7Ertd680e it is 1.01 (inactive); for GCCUUUAUAGUCUUAAGCATT against 2810475A17Rik it is -1.55 (inactive).
Consider GGAAUCGUCUGAGAAAUUCTT against Lgmn, for which the z-score was 0.618 (inactive).
Consider GGUCUAUACCAUCCUAUUGTT against Faim2, for which the z-score was -1.24 (inactive).
For the sequence CGUGUAAAAGCCGGAUUGATT against 1500015L24Rik, the z-score was 0.909 (inactive).
The figure for GGAGACAAAUAUGAUGUAUTT against Hook1 is -1.94 (inactive); for CCUUAUUGGGUCAUAAGCATT against 2210403B10Rik it is 0.798 (inactive); for GCUUCUAAUUGGAGAUUGCTT against Ngfrap1 it is 1.44 (inactive).
The same measure for GGGCCUAUAUAACAUCUUGTT against Usp11: 0.581 (active).
Consider “GGCUUAUUUUUCUUCAGUUTT against Ext1”, for which the z-score was -0.0515 (inactive).
In the case of GGAGGAUACCUUCUUCUACTT against Mta3, the z-score was 0.46 (inactive).
Consider “GGCAGCGCAAUGGAUUAGUTT against Chrng”, for which the z-score is 1.99 (active).
For the sequence CCUCUAGUAAAGAAAUAGATT against 2610019N13Rik, the z-score was -2.5 (inactive).
The same measure for GGUGUCUUAAAGCUGAAAUTT against E2f5: 2.8 (inactive); for GGUGGUUACAACCGAAGCATT against Fus: 2.95 (active).
Turning to GGUUUUUGAGCCAUAUCCATT against 4632404H22Rik, the z-score was 0.625 (inactive).
Consider GGUAGCUAUCAAGGUCAUCTT against Hunk, for which the z-score is -0.704 (inactive).
For “GGUUUCUCUCUACGCUAUGTT against Nrp2”, the z-score is 1.81 (inactive).
Regarding GGAUGUUAUAAGAUUGCGUTT against Rnf170, the z-score is -0.646 (inactive).
With GGCCGAGUACAAACGUGGATT against AU019532, the z-score is 0.561 (inactive).
On to “GGAUGUCAGCUGGUGGUUATT against Tmprss6”, for which the z-score is -0.447 (inactive).
“GCCUAAAAAAUCUCUGUGATT against Zswim3”: the z-score is -1.39 (inactive).
For the sequence GGUCCUCUAAAGAAUAAAGTT against Ela3b, the z-score is 0.513 (active).
For “CCAUCUACGUGGGACACAATT against Atp11a”, the z-score is -1.41 (inactive).
Consider CGAUGUACUGUCUCUUUUGTT against Ywhaz, for which the z-score was 1.53 (inactive).
Consider GCACGUGGGCUAUUCCUACTT against Gria1, for which the z-score was 2.78 (active).
Regarding CCAGUUGGAAAUAUGACGATT against 2510002A14Rik, the z-score was 0.99 (inactive).
As for “GGAAUUUUAUCAUUGGGACTT against 5031404N07”, the z-score is -0.078 (inactive).
The figure for CCUUGGGACUGACUGUAAGTT against A230072I16Rik is 2.25 (inactive); for GGAUCCAAGUUCCUGGCUCTT against A330096I21Rik it is -0.601 (inactive).
With GCCACCCACCUAAAAUCAATT against BC025872, the z-score is 0.573 (inactive).
As to GGAAUUUUUGGACAAAGUATT against Grid2, the z-score was -3.07 (active).
The figure for “GGAUGUGGCUGCUUUGAAGTT against Wbscr27” is 0.123 (inactive).
The same measure for GGACUUAGACAUCCACCUCTT against 1700034O15Rik: -0.799 (inactive); for GGCUUAUGUCCCAAAGCUATT against Nexn: 1.35 (inactive); for CAAAUUAUGAGUGAGAACCTT against Olfr340: -1.17 (inactive).
With GGUCUUUUGGAAUCUCUGGTT against Crip3, the z-score was 1.26 (active).
Take GGCAUAACUGAUCAUACGCTT against Foxp3: the z-score is 1.06 (inactive).
GGAAGAAGAGCUCUUUAAATT against Acate2: the z-score was 0.108 (inactive).
GGAUAUUCUUCCAGUCUUUTT against MGC118154: the z-score is -1.48 (inactive).
For GGAUUGAGCUACAAGAAUATT against E330016A19Rik, the z-score was -0.0566 (inactive).
In the case of GGUUGCUUGGAAUUAAAAGTT against Klhl1, the z-score is 1.01 (active).
For CCCUCGAUCCUUUUCACCUTT against Gja4, the z-score is 1.09 (inactive).
As to GCUUAAGGACGCAUUGAAATT against Pthlh, the z-score is -0.0187 (inactive).
The same measure for GGCAGUAGUGUUAACGGUGTT against Chrnb2: 2.38 (active); for CCAUCAAGAGGUAUAAUCUTT against A930017E24Rik: -2.24 (inactive).
Regarding GGAACAGGAAUAACAUGACTT against V1re9, the z-score is 1.65 (inactive).
With GGAAGUAGAGACAGGAGGATT against AF119384, the z-score was 1.25 (inactive).
As to “GGUUGACACAGAUGAAGAGTT against Rdh9”, the z-score is -0.356 (inactive).
The same measure for “GCGCAAAGGUGAAACGUAGTT against E030011O05Rik”: -0.0435 (inactive).
The same measure for CCGGUUGCUAGGCUAAACATT against Wdr68: -3.25 (inactive); for GGACCUCAGCGAAGACAAUTT against BC034097: 2.03 (active); for GGGACUGUAAUGUUGACACTT against Olfr560: 0.851 (inactive).
GGUAUGAGUGAAGAAAAGATT against Ifi205: the z-score is -0.37 (inactive).
The same measure for GGAUGAAAUUAACUCUGAATT against Adprt1: 2.49 (active); for “CCCACUCCAAACAUCUAAATT against Gadd45b”: 0.111 (inactive); for CGUCUCAACAGAGUUGGAGTT against Hrmt1l1: 0.151 (inactive).
The figure for “GGUCAAAAGAAACAGGUGUTT against 2310047I15Rik” is 0.438 (inactive); for CCCUAAAACCAAAUGUACATT against E130014J05Rik it is 6.23 (active).
Take GGUGUGACACCUAAGAUGATT against AW212607: the z-score is 1.39 (inactive).
For CCUCAAGAGAGCUACCGCATT against 1700018C11Rik, the z-score was 0.313 (inactive).
